Inconclusive results are not listed. Active and inactive are the calls of the source. Unless noted, calls follow the shape of the dose curve; as a rule, active = well fitted curve in the direction sought with a large enough effect; inconclusive = small, poorly fitted or top-dose-only effect, or another doubt; inactive = no such curve, though single readings can be large; an effect the other way counts as inactive or inconclusive.
Assays:
[1] = qHTS assay for small molecule antagonists of peroxisome proliferator-activated receptor delta signaling (AID 588535; active = well fitted inhibition curve with a large enough effect in the signal ratio, with a control signal flat, not every such curve was filed as active; the % refers to the signal ratio;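 as to max response: cells co-treated with a PPAR-delta agonist as stimulator during compound exposure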); settings: HEK293T PPARd-UAS-bla, beta-lactamase FRET ratio, 18 h; 460 nm channel
In short: (§1)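 Inhibition of PPAR-delta response element-driven beta-lactamase expression is measured in HEK293T cells exposed to a compound titration series for 18 hrs at 37 C. Half-maximal inhibition comes from Hill equation fitting.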

[2] = biological target: Peroxisome proliferator-activated receptor delta (Homo sapiens) (UniProt Q03181); experiment: as above; settings: HEK293T PPARd-UAS-bla, beta-lactamase FRET ratio, 18 h; series mostly up to 76.7 µM
In short: as §1

[3] = biological target: Vitamin D3 receptor (Homo sapiens) (UniProt P11473); experiment: qHTS assay for small molecule antagonists of vitamin D receptor signaling (AID 588541; calls by dose curve;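 also: receptor activated by calcitriol during compound treatment; % is scaled to controls: 0 for no effect and ±100 for the full control effect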); settings: HEK293T VDR-UAS-bla, beta-lactamase ratio, antagonist mode; series mostly up to 76.7 µM
In short: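 VDR-UAS-bla HEK293T cells (2000/well, 2% charcoal-stripped FBS) were treated with titrated compounds plus 1-alpha,25-dihydroxyvitamin D3 (50 nM or 3 nM final) for 16 h at 37 C. CCF4 beta-lactamase fluorescence was read; Hill fits gave IC50.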

[4] = biological target: Vitamin D3 receptor (Homo sapiens) (UniProt P11473); experiment: qHTS assay for small molecule agonists of vitamin D receptor signaling (AID 588543; calls by dose curve;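 also: 0% = DMSO basal and 100% = reference agonist control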); settings: HEK293T VDR-UAS-bla, beta-lactamase ratio, 16 h; series mostly up to 76.8 µM
In short: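 Agonist-mode beta-lactamase reporter: HEK293T VDR-UAS-bla cells in charcoal-stripped 2% FBS, compound series 16 h 37 C, CCF4 2 h RT. EC50 from Hill fit, scaled against DMSO and 50 nM calcitriol control.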

[5] = qHTS assay for small molecule agonists of retinoid X receptor alpha signaling (AID 588544; calls by dose curve;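 as to activation: 0% = DMSO basal wells and 100% = reference agonist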); settings: HEK293T RXRa-UAS-bla, beta-lactamase reporter, 18 h; 530 nm emission
[6] = biological target: Retinoic acid receptor RXR-alpha (Homo sapiens) (UniProt P19793); experiment: as above; settings: HEK293T RXRa-UAS-bla, beta-lactamase reporter, 18 h; series mostly up to 76.7 µM
[7] = biological target: Thyroid hormone receptor beta (Homo sapiens) (UniProt P10828); experiment: qHTS assay for small molecule agonists of thyroid hormone receptor beta signaling (AID 588545; calls by dose curve;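 also: 0% = DMSO only and 100% = 10 nM T3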); settings: TR-UAS-bla GripTite HEK 293, beta-lactamase ratio, agonist mode, 18 h; series mostly up to 76.7 µM
In short: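 Stimulation of a TR-driven beta-lactamase reporter was quantified in GripTite HEK 293 cells. Compound series ran for 18 hrs; curves were normalized to T3 and DMSO controls and fitted to yield EC50.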

[8] = qHTS assay for small molecule antagonists of retinoid X receptor alpha signaling (AID 588546; active = well fitted inhibition curve with a large enough effect in the signal ratio, with a control signal flat, not every such curve was filed as active; the % refers to the signal ratio;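 also: cells stimulated with 9-cis-retinoic acid as agonist; % is scaled to controls: 0 for no effect and ±100 for the full control effect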); settings: HEK293T RXRa-UAS-bla, beta-lactamase ratio, antagonist mode; measured here: W530 green channel, cytotoxicity proxy
In short: (§2)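 Beta-lactamase reporter inhibition, read as CCF4 fluorescence ratio (ex 405, em 460/530 nm) after 2 h at RT. HEK293T UAS-bla cells, 2500/well, were stimulated with 9-cis-RA at 500 or 100 nM final alongside test compound for 18 h at 37 C.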

[9] = qHTS assay for small molecule activators of the p53 signaling pathway (AID 651743; active = well fitted activation curve with a large enough effect in the signal ratio, not every such curve was filed as active; the % refers to the signal ratio; also: % of control where 0% means no effect); settings: HCT-116 p53RE-bla, beta-lactamase FRET ratio, 16 h; activation: stronger effect = higher value
In short: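 Agonist-mode quantitative HTS in HCT-116 cells carrying a p53-response-element beta-lactamase reporter; 16 h compound treatment at 37 C, then FRET substrate loading for 2 h at room temperature and fluorescence read.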

[10] = qHTS assay for environmental chemicals that activate the Aryl hydrocarbon Receptor (AhR) signaling pathway (AID 651777); settings: 1A2-DRE human hepatoma cells, luciferase, 24 h; activation: stronger effect = higher value; also: % of control where 0% means no effect; nearly all actives have a fitted effect of over 15% in size
In short: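 Human hepatoma 1A2-DRE cells, stably carrying a dioxin response element and CYP1A2 promoter driving luciferase, were exposed to compounds for 24 hr at 37 C and 5% CO2. Luciferase signal was then read after 30 min One-Glo at room temperature.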

[11] = biological target: Peroxisome proliferator-activated receptor alpha (Homo sapiens) (UniProt Q07869); experiment: qHTS assay for small molecule agonists of the peroxisome proliferator-activated receptor alpha (PPARalpha) signaling pathway (AID 651778); settings: PathHunter PPARalpha complementation, chemiluminescence, 6 h; max response: stronger effect = higher value; also: % of control where 0% means no effect
In short: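 Cells plated at 2,000/well and held overnight at 37 C, 5% CO2, then compound added by pin tool for 6 hr; after PathHunter detection reagent and 60 min at room temperature, chemiluminescence from enzyme complementation was read.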

[12] = qHTS assay for small molecule agonists of the antioxidant response element (ARE) signaling pathway measured by Nrf2-dependant transcriptional activity (AID 720636; active = well fitted curve in the direction sought with a large enough effect in the repeat runs; an effect the other way counts as inactive or inconclusive; also: % of control where 0% means no effect); settings: ARE-luc HepG2, Nrf2 luciferase reporter, 16 h; series mostly up to 92.4 µM
In short: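 ARE-luc HepG2 cells carrying an Nrf2-responsive luciferase reporter were plated in medium with 1% dialyzed FBS, left 6 hr at 37 C to attach, then exposed to compound for 16 hr. Luciferase luminescence was read after ONE-Glo addition.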

[13] = qHTS assay for small molecule agonists of the antioxidant response element (ARE) signaling pathway measured by Nrf2-dependant transcriptional activity - cell viability counter screen (AID 720653; active = well fitted curve in the direction sought with a large enough effect in the repeat runs; an effect the other way counts as inactive or inconclusive; also: % is scaled to controls: 0 for no effect and ±100 for the full control effect); settings: ARE-bla HepG2 viability, CellTiter-Glo ATP luminescence, 16 h; max response: stronger effect = lower value
In short: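 ARE-bla HepG2 cells (2,000/well) rested 5 hrs at 37C/5% CO2, then exposed to compounds in DMSO for 16 hrs. Viability was read in the same wells as intracellular ATP by luminescence, 30 min at room temperature after reagent addition.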

[14] = qHTS assay for cell viability of HEK293 cells (AID 743288); settings: ATP luminescence (CellTiter-Glo), 18 h; max response: stronger effect = lower value; also: % is scaled to controls: 0 for no effect and ±100 for the full control effect; nearly all actives have a fitted effect of over 50% in size
In short: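 Readout is luciferase-coupled ATP content (CellTiter-Glo luminescence, 30 min room temperature) as a measure of metabolically competent cells. Parental HEK293 cells were plated 5 h or more before compound addition, then treated 18 h at 37 C.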

[15] = qHTS assay for cell viability of the p53RE-bla HCT-116 cell line (AID 743292); settings: p53RE-bla HCT-116 viability, ATP luminescence, 16 h; series mostly up to 95 µM; also: % is scaled to controls: 0 for no effect and ±100 for the full control effect; nearly all actives have a fitted effect of over 55% in size
In short: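 CellSensor p53RE-bla HCT-116 cells, 4,000/well, preincubated 5 h at 37 C, then exposed to compounds in DMSO for 16 h at 37 C. Viability read as CellTiter-Glo luminescence (intracellular ATP) after 30 min at room temperature.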

[16] = biological target: Nuclear receptor subfamily 1 group I member 2 (Rattus norvegicus) (UniProt Q9R1A7); experiment: qHTS assay for small molecule activators of the rat pregnane X receptor (rPXR) signaling pathway (AID 651751; call rule not given here; also: 0% is about no effect); settings: rPXR reporter cells, luciferase (One-Glo), 24 h
[17] = qHTS assay for small molecule activators of the human pregnane X receptor (PXR) signaling pathway (AID 720659; call rule not given here; also: 0% is about no effect); settings: DPX-2 HepG2 CYP3A4-luciferase, 24 h; series mostly up to 92.3 µM
[18] = biological target: Glucocorticoid receptor (Homo sapiens) (UniProt P04150); experiment: qHTS assay for small molecule antagonists of glucocorticoid receptor signaling (AID 588533; active = well fitted inhibition curve with a large enough effect in the signal ratio, with a control signal flat, not every such curve was filed as active; the % refers to the signal ratio); settings: HeLa MMTV-bla, GRE beta-lactamase ratio, antagonist mode, 18 h; series mostly up to 76.8 µM
In short: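 Antagonist-mode qHTS: compound titrations added to GRE-bla HeLa cells, then dexamethasone 2 nM final; 18 h, 37 C. CCF4 FRET fluorescence normalized to dexamethasone and DMSO; IC50 from Hill fit.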

[19] = biological target: Retinoic acid receptor RXR-alpha (Homo sapiens) (UniProt P19793); experiment: qHTS assay for small molecule antagonists of retinoid X receptor alpha signaling (AID 588546); settings: HEK293T RXRa-UAS-bla, beta-lactamase ratio, antagonist mode;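 also: cells stimulated with 9-cis-retinoic acid as agonist; % is scaled to controls: 0 for no effect and ±100 for the full control effect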
In short: as §2

[20] = qHTS assay for small molecule activators of the nuclear factor-kappa B (NF-kB) signaling pathway (AID 651749; active = well fitted activation curve with a large enough effect in the signal ratio; the % refers to the signal ratio; also: % of control where 0% means no effect); settings: NF-kB-bla ME-180 cells, beta-lactamase FRET ratio, 16 h; activation: stronger effect = higher value
In short: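 Human ME-180 cervical cells with an NF-kB-bla construct; compounds added via 23 nL pin transfer, DMSO as vehicle; incubation 16 hr. Reporter activity measured by FRET disruption.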

Chain of Thyroid hormone receptor beta (Homo sapiens) (P10828 whole entry, looked up): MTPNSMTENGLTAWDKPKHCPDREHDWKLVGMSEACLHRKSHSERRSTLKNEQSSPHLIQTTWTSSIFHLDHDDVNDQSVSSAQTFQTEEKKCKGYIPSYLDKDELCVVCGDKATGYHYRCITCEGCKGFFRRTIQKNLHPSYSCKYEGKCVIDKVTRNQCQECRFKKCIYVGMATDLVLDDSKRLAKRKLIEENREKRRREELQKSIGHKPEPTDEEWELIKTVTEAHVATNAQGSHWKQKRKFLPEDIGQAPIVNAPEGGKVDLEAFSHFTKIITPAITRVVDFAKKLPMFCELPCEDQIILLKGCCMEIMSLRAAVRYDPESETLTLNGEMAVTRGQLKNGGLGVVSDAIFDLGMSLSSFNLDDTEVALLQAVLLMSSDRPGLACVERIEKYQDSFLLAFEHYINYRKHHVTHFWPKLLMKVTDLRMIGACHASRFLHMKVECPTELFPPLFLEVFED
Chain of Peroxisome proliferator-activated receptor alpha (Homo sapiens) (Q07869 whole entry, looked up): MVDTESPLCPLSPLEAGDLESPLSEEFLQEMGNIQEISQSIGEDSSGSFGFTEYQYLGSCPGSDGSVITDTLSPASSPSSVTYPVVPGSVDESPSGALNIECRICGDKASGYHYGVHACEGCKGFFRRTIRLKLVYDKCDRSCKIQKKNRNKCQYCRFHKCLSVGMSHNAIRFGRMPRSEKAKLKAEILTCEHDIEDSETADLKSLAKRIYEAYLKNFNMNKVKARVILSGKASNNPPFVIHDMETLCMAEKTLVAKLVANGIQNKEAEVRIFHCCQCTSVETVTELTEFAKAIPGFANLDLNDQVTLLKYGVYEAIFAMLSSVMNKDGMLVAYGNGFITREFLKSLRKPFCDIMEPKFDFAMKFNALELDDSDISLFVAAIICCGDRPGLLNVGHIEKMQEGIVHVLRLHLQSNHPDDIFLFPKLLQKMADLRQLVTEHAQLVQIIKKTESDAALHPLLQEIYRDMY
Chain of Peroxisome proliferator-activated receptor delta (Homo sapiens) (Q03181 whole entry, looked up): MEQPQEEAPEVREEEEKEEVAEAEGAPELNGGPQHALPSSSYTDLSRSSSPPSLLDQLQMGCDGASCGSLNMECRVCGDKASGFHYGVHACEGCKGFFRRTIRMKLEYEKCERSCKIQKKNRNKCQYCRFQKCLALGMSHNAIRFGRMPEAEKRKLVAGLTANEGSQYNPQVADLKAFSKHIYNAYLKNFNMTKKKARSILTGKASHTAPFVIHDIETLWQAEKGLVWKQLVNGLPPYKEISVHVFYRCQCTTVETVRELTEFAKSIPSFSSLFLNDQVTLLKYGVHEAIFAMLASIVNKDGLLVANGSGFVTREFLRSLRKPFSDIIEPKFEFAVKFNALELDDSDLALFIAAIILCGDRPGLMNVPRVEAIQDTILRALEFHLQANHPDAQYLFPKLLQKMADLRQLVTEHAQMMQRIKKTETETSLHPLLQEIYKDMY
Chain of Glucocorticoid receptor (Homo sapiens) (P04150 whole entry, looked up): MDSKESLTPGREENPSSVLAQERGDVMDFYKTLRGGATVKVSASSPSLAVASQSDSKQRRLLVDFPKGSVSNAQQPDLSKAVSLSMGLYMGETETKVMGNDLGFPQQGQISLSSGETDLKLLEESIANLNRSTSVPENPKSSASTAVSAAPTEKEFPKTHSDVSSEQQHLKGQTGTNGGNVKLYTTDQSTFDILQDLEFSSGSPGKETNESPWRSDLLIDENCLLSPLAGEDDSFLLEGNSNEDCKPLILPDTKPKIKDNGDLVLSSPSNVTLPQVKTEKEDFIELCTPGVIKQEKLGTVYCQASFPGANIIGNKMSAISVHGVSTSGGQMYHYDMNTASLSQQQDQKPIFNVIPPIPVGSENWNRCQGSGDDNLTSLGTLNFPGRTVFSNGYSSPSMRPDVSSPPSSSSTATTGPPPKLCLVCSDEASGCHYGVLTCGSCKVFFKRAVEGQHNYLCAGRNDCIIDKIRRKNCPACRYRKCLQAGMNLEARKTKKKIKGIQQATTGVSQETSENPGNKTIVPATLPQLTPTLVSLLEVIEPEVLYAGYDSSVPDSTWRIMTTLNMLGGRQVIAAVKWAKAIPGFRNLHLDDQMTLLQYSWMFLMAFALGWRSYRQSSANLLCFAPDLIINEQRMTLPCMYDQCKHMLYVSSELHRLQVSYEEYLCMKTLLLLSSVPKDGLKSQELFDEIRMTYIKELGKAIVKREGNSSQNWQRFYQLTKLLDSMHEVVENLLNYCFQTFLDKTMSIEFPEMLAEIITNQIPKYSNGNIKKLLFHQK
Chain of Retinoic acid receptor RXR-alpha (Homo sapiens) (P19793 whole entry, looked up): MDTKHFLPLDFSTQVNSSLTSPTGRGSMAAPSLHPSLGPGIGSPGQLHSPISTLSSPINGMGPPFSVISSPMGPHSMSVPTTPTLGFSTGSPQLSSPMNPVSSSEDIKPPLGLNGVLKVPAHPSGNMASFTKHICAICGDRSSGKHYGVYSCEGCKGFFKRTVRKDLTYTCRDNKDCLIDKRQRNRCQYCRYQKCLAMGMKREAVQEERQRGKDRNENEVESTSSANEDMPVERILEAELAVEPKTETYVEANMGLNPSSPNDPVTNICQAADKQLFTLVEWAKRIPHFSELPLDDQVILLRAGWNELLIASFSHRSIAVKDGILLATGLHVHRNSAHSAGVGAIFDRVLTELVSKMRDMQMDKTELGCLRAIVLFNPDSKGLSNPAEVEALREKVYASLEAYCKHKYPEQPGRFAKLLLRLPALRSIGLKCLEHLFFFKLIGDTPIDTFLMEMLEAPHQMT
Chain of Nuclear receptor subfamily 1 group I member 2 (Rattus norvegicus) (Q9R1A7 whole entry, looked up): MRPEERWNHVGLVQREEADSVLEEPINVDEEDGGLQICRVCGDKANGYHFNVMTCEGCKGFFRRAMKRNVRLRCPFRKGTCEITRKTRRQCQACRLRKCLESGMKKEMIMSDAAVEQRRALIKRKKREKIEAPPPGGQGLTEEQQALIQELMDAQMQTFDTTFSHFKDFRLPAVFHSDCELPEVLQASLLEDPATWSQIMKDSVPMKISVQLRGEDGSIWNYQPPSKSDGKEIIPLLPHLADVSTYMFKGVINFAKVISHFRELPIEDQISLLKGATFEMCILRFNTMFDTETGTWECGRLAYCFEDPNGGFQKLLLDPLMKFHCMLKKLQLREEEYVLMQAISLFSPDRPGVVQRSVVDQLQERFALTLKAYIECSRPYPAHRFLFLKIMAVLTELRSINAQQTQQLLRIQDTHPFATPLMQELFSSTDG
Chain of Vitamin D3 receptor (Homo sapiens) (P11473 whole entry, looked up): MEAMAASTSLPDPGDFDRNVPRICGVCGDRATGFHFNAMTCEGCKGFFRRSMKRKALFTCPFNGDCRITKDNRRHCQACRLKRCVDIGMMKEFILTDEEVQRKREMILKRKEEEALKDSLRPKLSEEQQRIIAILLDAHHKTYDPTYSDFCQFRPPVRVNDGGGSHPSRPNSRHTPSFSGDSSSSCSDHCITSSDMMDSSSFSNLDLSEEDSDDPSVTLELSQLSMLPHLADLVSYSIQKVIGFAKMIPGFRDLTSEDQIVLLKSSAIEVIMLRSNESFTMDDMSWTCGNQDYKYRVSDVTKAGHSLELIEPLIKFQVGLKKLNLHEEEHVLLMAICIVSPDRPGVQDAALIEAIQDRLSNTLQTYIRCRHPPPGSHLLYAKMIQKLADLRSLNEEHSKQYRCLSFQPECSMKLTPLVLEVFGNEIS

Row | SMILES | max response [1] | Potency [2] | Potency [3] | outcome [4] | max response [5] | Potency [6] | Potency [7] | max response [8] | activation [9] | activation [10] | max response [11] | Potency [12] | max response [13] | max response [14] | Potency [15] | max response [16] | outcome [17] | Potency [18] | max response [19] | activation [20]
1 | O=C=NC1CCC(CC2CCC(N=C=O)CC2)CC1 (configuration not stated) | 20.7% | inactive | inactive | inactive | -11% | inactive | inactive | -7.15% | -0.886% (inactive) | 0.629% (inactive) | -2.73% (inactive) | inactive | -1.04% (inactive) | -9.19% (inactive) | inactive | -1.91% (inactive) | inactive | – | – | –
2 | CCCCCOC(=O)COc1cc(N2C(=O)C3=C(CCCC3)C2=O)c(F)cc1Cl | – | – | inactive | inactive | – | – | inactive | – | – | 0.703% (inactive) | 1.28% (inactive) | – | 8.37% (inactive) | 4.43% (inactive) | – | 4.68% (inactive) | inactive | inactive | – | –
3 | Nc1ccc(Nc2ccccc2)cc1 | – | – | – | – | – | – | – | -6.58% | – | 5.3% (inactive) | -0.422% (inactive) | – | 14.3% (inactive) | -17.7% (inactive) | inactive | 8.87% (inactive) | – | inactive | -27.9% (inactive) | 0.195% (inactive)
4 | CCOCCOCCOCC | 12.8% | inactive | inactive | inactive | -3.22% | inactive | inactive | -7.04% | -1.74% (inactive) | 0.117% (inactive) | -2.34% (inactive) | inactive | -4.14% (inactive) | -13.3% (inactive) | inactive | 1.72% (inactive) | inactive | inactive | -12.1% (inactive) | -0.223% (inactive)
5 | CCCCCCCCCCCCN | -18.4% | inactive | – | – | 7.66% | inactive | inactive | -2.37% | -7.19% (inactive) | -1.22% (inactive) | -0.939% (inactive) | inactive | -1.6% (inactive) | -1.85% (inactive) | inactive | 0.146% (inactive) | inactive | inactive | 5.24% (inactive) | -1.82% (inactive)
6 | CCCCCCCCCCCCCCN(C)C | – | – | inactive | inactive | -17% | inactive | inactive | -0.764% | – | 1.73% (inactive) | -1.88% (inactive) | inactive | -6.77% (inactive) | -20.2% (inactive) | inactive | -1.42% (inactive) | inactive | inactive | -14.8% (inactive) | -1.59% (inactive)
7 | c1ccc2c(c1)ccc1c3ccccc3ccc21 | 1.74% | inactive | inactive | inactive | -11.3% | inactive | inactive | -22.1% | 0.403% (inactive) | – | -3.59% (inactive) | – | -24.7% (inactive) | -7.41% (inactive) | inactive | – | – | – | -7.12% (inactive) | -0.747% (inactive)
8 | CC(C)C[C@H](NC(=O)OCC1c2ccccc2-c2ccccc21)C(=O)O | 59% | inactive | – | – | – | – | inactive | – | -3.17% (inactive) | – | 11.8% (inactive) | – | -7.25% (inactive) | -22.2% (inactive) | inactive | – | – | – | – | 1.69% (inactive)
9 | CCCCC(CC)CN1C(=O)C2C3C=CC(C3)C2C1=O (configuration not stated) | – | – | inactive | inactive | – | – | inactive | 8.85% | – | -3.03% (inactive) | 7.9% (inactive) | inactive | 8.11% (inactive) | -5.32% (inactive) | – | – | – | – | -2.63% (inactive) | 0.646% (inactive)
10 | CC(C)CC(C)(O)C#CC(C)(O)CC(C)C (configuration not stated) | – | – | inactive | inactive | 10.7% | inactive | inactive | -0.0198% | 1.9% (inactive) | 0.133% (inactive) | -1.54% (inactive) | inactive | -3.69% (inactive) | -6.63% (inactive) | – | – | – | inactive | -21.9% (inactive) | -0.882% (inactive)

Source: PubChem BioAssay (NCATS)
